# Measured values: PubChem BioAssay AID1347075 (National Center for Advancing Translational Sciences (NCATS), 2019)
# About 5,500 (1.4%) of roughly 400,000 compounds were called active. Entries that show only a call come without a potency. Roughly 9% stayed inconclusive and do not appear here. Calls come from the whole dose curve; as a rule, active = well fitted cell-killing curve with a large enough effect; inconclusive = small, poorly fitted or top-dose-only effect, or effect the other way; inactive = flat fitted curve, though single readings scatter. The sample as a whole holds a higher share of actives than the screen did.
# Test: qHTS assay for MDR1-selective chemotherapeutics: Primary screen using the parental adenocarcinoma cell KB-3-1; note: nearly all actives have a fitted effect of over 60% in size
# Settings: KB-3-1 viability, CellTiter-Glo ATP luminescence, 72 h; series mostly up to 46.1 µM
# How it was run: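 Cytotoxicity in the drug-sensitive parental line KB-3-1 was scored as loss of CellTiter-Glo luminescence following 72 h incubation with compound. Values come from curve fitting of normalized concentration-response data.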
# Potency is the fitted concentration of half-maximal effect.
row,Compound,Potency
1,O=C(CCS(=O)(=O)c1cc(Br)cc2c1N(C(=O)C1CC1)CC2)Nc1ccc(C(F)(F)F)cc1,inactive
2,O=C(Cc1cccs1)N1CCCC(c2nc(-c3ccc(S(=O)(=O)N4CCCC4)cc3)no2)C1 (stereo unspecified),inactive
3,Cc1ccc(OCCn2c(CNc3ccccc3C)nc3ccccc32)cc1,inactive
4,Cc1ccc2nc(COc3cccc(NC(=O)c4cccc(Cl)c4)c3)cc(=O)n2c1,inactive
5,COc1cc(C(=O)Nc2ccc(OCc3cc(=O)n4cc(C)sc4n3)cc2)cc(OC)c1OC,inactive
6,COCCNC(=O)CSc1nc(-c2ccccc2)[nH]c1-c1ccc(C)cc1,inactive
7,O=C1C=C(c2cc(C(F)(F)F)cc(C(F)(F)F)c2)C[C@@H](c2ccc3c(c2)OCO3)C1,inactive
8,Cc1cccc(-n2ncc(C(=O)N3CCC(C)CC3)c2C2CCN(C(=O)OC(C)(C)C)CC2)c1,inactive
9,Cc1cc(N2CCN(c3cccc(C(F)(F)F)c3)CC2)n2nc(-c3ccccc3)nc2n1,inactive
10,O=C(OC/C=C/CSc1nnc(-c2cccc3ccccc23)o1)c1ccc(F)cc1,inactive
11,Cc1ccc(CNC(=O)c2cc(-c3ccccc3C)n(CC3CC(c4cccc([N+](=O)[O-])c4)=NO3)n2)cc1 (stereo unspecified),inactive
12,CCCOc1ccc(NC(=O)CC2C(=O)N(C)C(=S)N2Cc2ccc3c(c2)OCO3)cc1 (stereo unspecified),18.4 µM (active)
13,Cc1ccc(S(=O)(=O)c2nc(-c3cccs3)oc2N2CCCCC2)cc1,inactive
14,CCSc1ncc(Cl)c(C(=O)Nc2c(C(=O)c3ccccc3)oc3ccccc23)n1,inactive
15,CCCC(=O)Nc1cc(OCC)c(NC(=O)NC2CCCCC2)cc1OCC,inactive
16,Cc1ccc(CNC(=O)CCC(=O)N2Cc3ccccc3Oc3ncccc32)cc1,inactive
17,COC(=O)c1ccccc1NC(=O)c1cnn(-c2ccc(F)cc2)c1-n1cccc1,inactive
18,NS(=O)(=O)c1ccc(NC(=O)COc2ccc(S(=O)(=O)NC3CCCCC3)cc2)cc1,inactive
19,CCOCCCNC(=O)c1c(NC(=O)Cc2coc3c(C)c(C)ccc23)sc2c1CCC2,inactive
20,Cc1ccc(-c2nc3ccccn3c2Nc2c(C)cccc2C)o1,inactive
21,COc1ccc(/C=C(\C#N)c2c[nH]c3ccccc23)cc1,1.64 µM (active)
22,CC(C)c1cc(C(=O)O)n[nH]1,inactive
23,COc1ccc2cc(C3=CC(=O)C[C@H](c4ccc5c(c4)OCO5)C3)ccc2c1,inactive
24,COc1cc2nc(SCc3ccc(F)cc3)n3nc(CCn4c(C)nc5ccccc54)nc3c2cc1OC,inactive
25,O=C(Oc1ccc(-c2nc(-c3ccccn3)no2)cc1)c1ccccc1,7.31 µM (active)
26,CC1CCCCC1NC(=O)COc1ccc(C#N)cc1 (stereo unspecified),inactive

row,Compound,Potency
1,CC(Sc1nnc2c(n1)C1CCC2(C)C1(C)C)C(=O)Nc1ccccc1 (stereo unspecified),inactive
2,Cc1ccc(-c2cnc(C3CC3)o2)cc1S(=O)(=O)Nc1cccc(C)c1C,inactive
3,CCCCOc1ccc(C(=O)Nc2cccc(-c3nc4ccccc4o3)c2C)cc1,inactive
4,CSc1nc(N(C)NC(=O)c2cccc(C)c2)c2ccccc2n1,0.184 µM (active)
5,COc1ccccc1CN1CCC(CNC(=O)c2cnn(-c3ccccc3Cl)c2C2CCN(C(=O)OC(C)(C)C)CC2)CC1,inactive
6,CCN(CC)c1ccc(/C=N/NC(=O)c2cnccn2)c(O)c1,0.731 µM (active)
7,Cc1nc2ccc(S(=O)(=O)N(CC(=O)Nc3ccc(F)cc3)Cc3ccccc3)cc2s1,inactive
8,CCCN(C(=O)Cn1ncc2c([nH]c3ccc(C)cc32)c1=O)c1ccccc1C,inactive
9,N#C/C(=C\c1cccc(F)c1)c1nc(-c2cc3c(ccc4ccccc43)oc2=O)cs1,inactive
10,Cc1cc(C)c2oc(C(=O)Nc3ccc(S(=O)(=O)N(C)c4ccccc4)cc3)cc(=O)c2c1,inactive
11,Cc1ccc(C(=O)Nc2cc3c(cc2N2CCCC2)n(C)c(=O)c(=O)n3C)cc1,inactive
12,CC(=N\NC(=O)c1cc(Br)ccc1O)/C(=N/O)C(=O)Nc1ccccc1,inactive
13,CCc1cc2c(N3CCN(c4nnc(CC)s4)CC3)ncnc2s1,9.2 µM (active)
14,CCCOc1ccc(C(=O)C(CCC(CNCC)C(=O)c2ccc(OCCC)cc2)CNCC)cc1 (stereo unspecified),5.17 µM (active)
15,Cc1cc(C)nc(N/N=C/c2c(CO)cnc(C)c2O)n1,inactive
16,Cc1cc(Cl)ccc1NC(=O)Cc1ccc(NC(=O)N2CCCCc3ccccc32)cc1,inactive
17,CCc1ccc(C2CC(=O)c3c([nH]c(C(=O)OCc4ccc(C)cc4)c3C)C2)cc1 (stereo unspecified),inactive
18,COc1cc2ccccc2cc1C(=O)Nc1cccc(-c2nc3ccccc3o2)c1,inactive
19,Cc1cccc(NC(=O)CSc2nc3c([nH]c4ccccc43)c(=O)n2-c2cc(C)cc(C)c2)c1,inactive
20,COc1cccc(NC(=O)C2CCN(c3cc(C)nc4c(-c5ccc(Cl)cc5)c(C)nn34)CC2)c1,inactive
21,O=C(CC(O)(C(F)(F)F)C(F)(F)F)Nc1ccc(Cl)c(Cl)c1,5.17 µM (active)
22,COc1ccc(/C=C2/CCCc3ccccc3C2=O)cc1,0.651 µM (active)
23,Cc1ccc(CN2CCCn3nc(C(=O)NCc4ccccc4Cl)cc3C2=O)cc1,inactive
24,O=C(NCc1ccccc1Cl)c1cccn1-c1nnc(N2CCCCC2)s1,inactive
25,CCOc1ccccc1NC(=O)Cn1nnc(C(=O)Nc2ccc(C)c(C)c2)c1N,inactive
26,CCCCOc1ccc(NC(=O)c2cc3c(n(-c4ccc(Cl)cc4)c2=O)CCCC3=O)cc1,inactive

row,Compound,Potency
1,O=C1C=C(c2ccnc3cc(Cl)ccc23)C[C@@H](c2ccc3c(c2)OCO3)C1,23.1 µM (active)
2,CCOc1ccc(NC(=O)c2cn(C3CCCCC3)c(=O)c3c2c2ccccc2n3C)cc1,inactive
3,O=S(=O)(NCC(c1ccco1)N1CCOCC1)c1cc(F)ccc1F (stereo unspecified),inactive
4,Nc1nnc2c(C(F)(F)F)nc3ccccc3n12,inactive
5,CC(NC(=O)c1cc2c(=O)n3ccccc3nc2n(C(C)C)c1=N)c1ccccc1 (stereo unspecified),inactive
6,O=C(Nc1ccc(Cl)cc1)c1cnn2c1NC(=C1CC1)C=C2C(F)F,inactive
7,CN(Cc1cn(Cc2ccc(C(F)(F)F)cc2)nn1)C1CN(Cc2cn(Cc3ccc(C(F)(F)F)cc3)nn2)S(=O)(=O)C1 (stereo unspecified),10.3 µM (active)
8,CCc1ccccc1NC(=O)CSc1nc(C)c(C(=O)Nc2ccccc2)c(-c2ccc(Cl)cc2)c1C#N,inactive
9,Cc1oc2ncn(CC(C)C)c(=O)c2c1C(=O)N1CCN(c2ccccc2F)CC1,inactive
10,COc1ccccc1/C=N/N1CCN(Cc2ccccc2Cl)CC1,inactive
11,Cc1ccc(C)c(N2C(=O)N(Cc3c(F)cccc3Cl)c3ccccc3S2(=O)=O)c1,inactive
12,Cc1cc(NC(=O)c2cccc(Cl)c2)ccc1-c1cc2ccccc2oc1=O,inactive
13,CC[n+]1cc(C)ccc1/C=C/c1ccc(N(C)C)cc1,1.84 µM (active)
14,CCCCC12CN3CC(C)(CN(C1)C3c1ccc(O)c(OC)c1)C2=O (stereo unspecified),inactive
15,COc1ccccc1C(=O)Nc1nc2nc(-c3ccccc3)cc(=O)n2[nH]1,inactive
16,CCCNC(=O)C1CCC(Cn2c(=O)c3sccc3n(Cc3ccccc3F)c2=O)CC1 (stereo unspecified),inactive
17,CCOc1ccc(CNCc2c(C(=O)O)c(C)n(Cc3cccc(OC)c3)c2C)cc1OC,inactive
18,COC(=O)COc1cccc2c(=O)n(CC(=O)NCc3ccccc3)ccc12,6.51 µM (active)
19,CCN1CCN(c2ncnc3c2cnn3-c2ccc(C)c(C)c2)CC1,inactive
20,Cc1oc2ccc(O)c(CN3CCCCC3)c2c1C(=O)Nc1cccc(C(F)(F)F)c1,inactive
21,CCc1ccc(Sc2cc(C(=O)NCCCOC(C)C)c3ccccc3n2)cc1,inactive
22,CC(=O)c1cccc(-c2cnc3c(NC=O)cc(-c4ccccc4Oc4ccccc4)cn23)c1,inactive
23,Oc1ccc2ccccc2c1N=Nc1nccs1,14.6 µM (active)
24,S=C(NCCCc1cnc[nH]1)NCCCN(Cc1ccc(Cl)c(Cl)c1)c1ccc(Br)cn1,13 µM (active)
25,CCN(Cc1ccccc1)S(=O)(=O)c1ccc2c(c1)CCCN2C(C)=O,inactive
26,COc1cc(CNC(=O)c2cc3n(n2)CCCN(Cc2cccc(F)c2)C3=O)cc(OC)c1OC,inactive

row,Compound,Potency
1,O=C(Nc1ccc2nc(SCCOc3ccccc3)sc2c1)c1ccco1,inactive
2,COc1ccc(OC)c(C(c2nnnn2C(C)(C)C)N2CCc3ccccc3C2)c1 (stereo unspecified),23.1 µM (active)
3,Cc1[nH]c2ccccc2c1C(=O)C(=O)N(C)c1ccccc1,inactive
4,CN(Cc1ccccc1)S(=O)(=O)c1ccc(F)c(C(=O)Nc2cccc(Cl)c2Cl)c1,inactive
5,CC(C)c1nnc(NC(=O)COC(=O)/C=C/c2ccc([N+](=O)[O-])cc2)s1,inactive
6,NC(=O)CSc1nc2c(oc3ccccc32)c(=O)n1Cc1ccccc1,inactive
7,COc1ccccc1-n1c(-c2ccc(C)cc2)cn2c3c(=O)n(C)c(=O)n(C)c3nc12,inactive
8,COc1cccc(-c2cnc3c(NC(C)=O)cc(-c4cc(F)ccc4OC)cn23)c1,16.4 µM (active)
9,CCc1ccccc1OCC(=O)Nc1ccc(C)c(S(=O)(=O)N2CCCCCC2)c1,18.4 µM (active)
10,Cc1ccc(CNC(=O)CSc2c(C)cnc3c2c(=O)n(C)c(=O)n3C)cc1,inactive
11,Cc1cccc(CN2Cc3cccc4c3[C@H](C=CC4)CC2=S)c1,inactive
12,c1ccc(Cc2cc[n+](Cc3ccccc3)cc2)cc1,18.4 µM (active)
13,N#CC1=C(N)Oc2cc(O)ccc2C1C1CCCCC1 (stereo unspecified),inactive
14,O=C(NNS(=O)(=O)c1ccc(F)cc1)c1ccc([N+](=O)[O-])cc1Cl,inactive
15,COCCNc1nc(-n2nc(C)cc2C)nc2sc3c(c12)CCCC3,11.6 µM (active)
16,CCOC(=O)c1cc2c(=O)n3ccccc3nc2n(CC2CCCO2)c1=NC(=O)c1ccccc1Br (stereo unspecified),inactive
17,O=C(Cc1ccccc1)N/N=C/c1ccc(Cl)cc1Cl,inactive
18,CCc1nc2ccc(C(=O)N3CCN(c4cc(Cl)ccc4C)CC3)cc2nc1CC,inactive
19,Cc1ccc2nc(-c3ccco3)c(Cc3cccc(Cl)c3)n2c1,inactive
20,CNc1cncc(-c2ccc(NS(C)(=O)=O)cc2)n1,2.91 µM (active)
21,COc1ccccc1CNC(=O)CCn1c(=O)c2ccccc2n(CC(=O)Nc2cccc(Cl)c2)c1=O,inactive
22,COc1ccc(C(F)(F)F)cc1NC(=O)c1sc2nc(-c3cccs3)ccc2c1N,inactive
23,COc1ccc(Cl)cc1NC(=O)C1CC(=O)N(c2ccc(F)cc2)C1 (stereo unspecified),inactive
